# Measurements as given in PubChem BioAssay (NCI).
# The panel holds about 83,000 compounds, 20% with a hit somewhere; the sample as a whole holds those more often.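 Assay: single dose, 48 h. Readout: percent growth (0 = no net growth; negative = cell death). Active: <10.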 A number with no mark means an inactive call. The source made the active and inactive calls.
# What was measured:
# Experiment in all cases: NCI-60 one-dose screen, 48 h (100 = growth as untreated, 0 = no growth, -100 = all killed)
# Details in all cases: 10 µM unless noted
# NCI-H23 lung = tested on: NCI-H23 lung
# NCI-H226 lung = tested on: NCI-H226 lung
# NCI-H322M lung = tested on: NCI-H322M lung
# HOP-62 NSCLC = tested on: HOP-62 NSCLC
# NCI-H460 lung = tested on: NCI-H460 lung
# NCI-H522 lung = tested on: NCI-H522 lung
# A549/ATCC NSCLC = tested on: A549/ATCC NSCLC
# 786-0 renal = tested on: 786-0 renal
# COLO 205 colon = tested on: COLO 205 colon
Compound,growth (NCI-H23 lung),growth (NCI-H226 lung),growth (NCI-H322M lung),growth (HOP-62 NSCLC),growth (NCI-H460 lung),growth (NCI-H522 lung),growth (A549/ATCC NSCLC),growth (786-0 renal),growth (COLO 205 colon)
CC1=N[C@@H]2CN(C(=O)OC(C)(C)C)C[C@@H]2n2c1cc1ccccc1c2=O,93.7%,99.5%,98.6%,97.9%,109%,98.6%,103%,102%,107%
CC(C)(C)c1ccc(CC(=O)Nc2sc3c(c2C(N)=O)CCC(=O)C3)cc1,7.26% (active),11.4%,44%,30.5%,6.79% (active),-49.3% (active),17.1%,29.1%,-34.4% (active)
COc1ccc(CCOc2cc3c(cc2OC)CCN(C(=O)NCc2cocn2)C3c2ccc(C)cc2C)cc1 (configuration not stated),11.4%,34.3%,46%,8.99% (active),3.64% (active),-41.2% (active),7.81% (active),5.15% (active),-62% (active)
O=C(Nc1nc2ccc([N+](=O)[O-])cc2s1)Nc1ccccc1Br,9.86% (active),38.4%,27.6%,91.2%,27.4%,26.5%,49.4%,70%,55.3%
CCOc1cccc(-c2nc3sccn3c2-c2ccnc(S(C)(=O)=O)n2)c1,99.1%,94%,93.1%,100%,76.8%,98.9%,102%,103%,99.9%
Clc1ccc(N/N=c2/oc3ccccc3cc2-c2cc3ccccc3[nH]2)cc1,64.4%,77.7%,78.6%,75.9%,85.2%,77.1%,76.2%,87.7%,95.8%
CCc1cccc2c3c(sc12)C(c1ccc(OC)cc1)C(C#N)=C(/N=C/c1ccc(Cl)cc1)O3 (configuration not stated),19.9%,41.2%,55.1%,33.8%,11.5%,-40.4% (active),41.5%,39.3%,-18.9% (active)
CCNC(=O)N1CCc2cc(OC)c(OCCc3ccc(OC)nc3)cc2C1c1ccc(C)cc1C (configuration not stated),13%,33.2%,38%,21.8%,1.74% (active),-34% (active),4.74% (active),6.15% (active),7.67% (active)
COc1cc(OC)c(S(N)(=O)=O)cc1C(C)=O,106%,103%,109%,113%,107%,103%,104%,101%,119%
Cc1ccc(C(=O)NN2C(=O)/C(=C/C=C/c3ccco3)SC2=S)cc1,96.7%,96.1%,85.4%,105%,88.3%,83.5%,82.4%,106%,126%
O=S(=O)(Nc1ccc(I)cc1Cl)c1ccc(-c2cnc(C3CC3)o2)cc1,45.4%,62.5%,64.8%,52.7%,28.8%,34%,54.6%,40.4%,50.2%
Nc1nc(-c2cccc([N+](=O)[O-])c2)c(N=Nc2ccc(Br)cc2)s1,-65% (active),-39.2% (active),-25.4% (active),-68.1% (active),-61% (active),-48.6% (active),-20.3% (active),-96.4% (active),-2.36% (active)
N#Cc1c(Nc2ccccc2)nn2c(-c3ccc([N+](=O)[O-])cc3)ccnc12,100%,104%,102%,109%,99.3%,94.8%,94.4%,98.3%,107%
C#C[C@]1(O)CC[C@H]2[C@@H]3CC=C4c5sc(-c6ccc(C)cc6)nc5CC[C@]4(C)[C@H]3CC[C@@]21C,46.4%,99.3%,33%,23.2%,-0.692% (active),27.6%,38.3%,-52.5% (active),104%
COc1cc2nc(Cl)nc(Nc3cccc(C4=Nc5c(N)nc(N)nc5NC(c5ccc(F)cc5)C4)c3)c2cc1OC (configuration not stated),75.9%,75.8%,83.8%,12.2%,21.7%,50%,64.2%,62.1%,70.7%
CCO/C=N/C1=C(C#N)C(c2ccc(Cl)cc2)c2sc3c(CC)cccc3c2O1 (configuration not stated),22%,54.7%,43.3%,45.1%,9.19% (active),7.65% (active),30%,41.9%,14%
O=C(NNc1nc2cc(F)ccc2n2cccc12)c1ccncn1,30%,13.2%,31.7%,20.5%,9.08% (active),-6.6% (active),14.7%,11%,10.3%
CC[C@]12C=CCN3CC[C@@]4(c5cc(NC(=O)COc6cc(O)c7c(=O)cc(-c8ccccc8)oc7c6)c(OC)cc5N(C)[C@H]4[C@@](O)(C(=O)OC)[C@@H]1OC(C)=O)[C@@H]32,-92.9% (active),-70.4% (active),-51.8% (active),-73.6% (active),-57.7% (active),-49.7% (active),-68.5% (active),-59.9% (active),-81% (active)
COc1cccc(C(=O)Nc2cccc(C#Cc3cccc4[nH]nc(N)c34)c2)c1,66.7%,49.2%,84.2%,63.4%,44.8%,21.1%,51.1%,80.2%,67.6%
CCN(CC)c1ccc(NC2=C(Cl)C(=O)c3nc(C)ccc3C2=O)cc1,-10.3% (active),87.9%,109%,130%,100%,-44.3% (active),100%,60.6%,101%
C#CCC#CCN1CCC[C@H]1C(=O)NCC(=O)OC,96.7%,104%,101%,104%,112%,100%,97.6%,101%,114%
CNC(=O)c1cc(Oc2ccc3nc(NC(=O)c4ccc(N5CCOCC5)c(C(F)(F)F)c4)sc3c2)ccn1,78.9%,91.5%,91.7%,90.5%,68.8%,77.9%,80.5%,47.1%,102%
c1cc(-c2nc3ccc4[nH]ncc4c3c3c2CCCC3)[nH]n1,54.8%,74.9%,76.6%,68.6%,38.8%,30.9%,48.1%,64.7%,54.1%
COc1ccc2[nH]cc(/C=N/Nc3nc4ccccc4s3)c2c1,67.6%,75.6%,79.2%,62.9%,32.1%,28.5%,52.4%,52.9%,80.4%
CC(C)(C)c1ccc(-c2nnc(-c3nc4ccccc4nc3Cl)o2)cc1,90.9%,86.5%,92.9%,11.1%,88.1%,99.1%,102%,105%,104%
N/C(=N\C(N)=N\c1nc2ccccc2s1)c1ccncc1Cl,33.9%,67.8%,80.6%,51.6%,23.4%,18.4%,71%,42.7%,50.4%
O=S(=O)(Nc1ccc2c(c1)OCO2)c1ccc(-c2cnc(C3CC3)o2)cc1,42%,55.9%,64.5%,43.3%,23.5%,34.4%,43.8%,46.2%,35.3%
c1n[nH]cc1-c1nc2ccc3[nH]ncc3c2c2c1CCCC2,19%,29.1%,31.1%,14.7%,9.2% (active),2.99% (active),15.7%,16.9%,8.98% (active)
